# A selection: hits, their analogues and other compounds. The true share with any hit is near 4.7%.
# TRHR enhancer: allosteric enhancers of human TRH receptor | AID 493056 | P34981 | TRHR cells, fluo-8 calcium fluorescence, EC20 TRH enhancement | enhancement, % at 2 µM | 0.66% of 360,000 active; in the data active = enhancement above about 30%; note: 0% is about no effect
# Target sequence (P34981 whole entry, looked up): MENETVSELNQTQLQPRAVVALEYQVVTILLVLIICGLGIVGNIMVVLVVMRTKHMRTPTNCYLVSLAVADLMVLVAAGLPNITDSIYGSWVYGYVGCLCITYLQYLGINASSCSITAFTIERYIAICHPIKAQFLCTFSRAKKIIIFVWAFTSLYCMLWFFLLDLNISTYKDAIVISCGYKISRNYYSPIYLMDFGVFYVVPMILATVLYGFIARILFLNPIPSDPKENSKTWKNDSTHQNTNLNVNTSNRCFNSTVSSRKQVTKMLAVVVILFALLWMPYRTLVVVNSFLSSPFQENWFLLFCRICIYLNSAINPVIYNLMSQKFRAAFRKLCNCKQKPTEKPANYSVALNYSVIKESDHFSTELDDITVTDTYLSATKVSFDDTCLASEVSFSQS
#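 Enhancer read-out: after compound pinning and an initial kinetic agonist-mode read, an EC20 of TRH (10 nM final) was injected and fluo-8 calcium signal (Ex 480/Em 530) followed at 1 s/cycle for 100 cycles in TRHR-expressing cells.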
# D1 potentiator: potentiators of human D1 dopamine receptor. AID 504651. potentiation, % at 10 µM. HEK293 TREx D1 cells, calcium flux, dopamine EC20 potentiation. 0.036% of 360,000 active; in the data active = potentiation above about 30%; note: 0% is about no effect
# D1 antagonist: human D1 dopamine receptor antagonism. P21728. HEK293 TREx D1 cells, calcium flux, dopamine EC80; active compounds read low. activity change, negative = inhibition, % at 10 µM. 3.2% of 360,000 active; in the data active = activity change below about -30%; note: % is set by controls: 0 for no effect and ±100 for the full control effect
#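 Cells carrying a force-coupled, tetracycline-inducible human D1 receptor report calcium flux. Each well gets a 10 s baseline, compound with 180 s monitoring, then an EC80 dopamine stimulus with a second 180 s kinetic read.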
# D1 agonist: agonists of human D1 dopamine receptor; 1% of 360,000 active; HEK293 T-REx D1 cells, calcium flux, agonist mode; activation, % at 2 µM; P21728; AID 504660; note: 0% is about no effect
#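 Agonism was scored from calcium flux recorded over 180 s (1 read/s) after pintool compound addition, following a 10-cycle baseline. Cells were inducible force-coupled HEK293 TREx D1, plated overnight at 30 C and loaded with no-wash calcium dye.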
# TRHR ag: TRH receptor (human) agonism; TRHR cells, calcium flux fluo-8, FDSS agonist mode; activation, % at 2 µM; 0.18% of 360,000 active; AID 493084; note: 0% is about no effect
#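 TRHR-expressing cells, plated overnight in medium with 10% serum, were loaded with fluo-8 calcium dye at room temperature. After a 10 s baseline, library compound was pin-added and calcium release was recorded kinetically (ex 480/em 530) as agonist response.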
# Active calls of the source: *; . = no result shown. Cut-off read from the data, not from the text of the source, unless noted: active = activation above about 30%; inactive = the rest.
SMILES,TRHR enhancer,D1 potentiator,D1 antagonist,D1 agonist,TRHR ag
Cc1ccc2c(C(=O)CN3CCC4(CC3)OCCO4)c(C)[nH]c2c1,-1,-3,-13,5,0
Cc1cc(=O)oc2cc(OCC(=O)Nc3c(C(C)C)cccc3C(C)C)ccc12,-13,-2,8,-3,-2
CCn1c(SCC(=O)Nc2ccc(F)cc2)nnc1C1CC1,41*,-5,-6,1,-1
N#CC1=C(SCC(=O)c2ccccc2)NC2=C(C(=O)CCC2)C1c1ccco1 (stereo not given),-4,-11,-44*,14,-1
O=C(O)c1cccc(-c2noc(-c3ccccc3F)n2)c1,1,-3,20,2,-2
Cc1ccc(SCc2nc(-c3ccc(C(=O)NCc4ccc(Cl)cc4)cc3)oc2C)cc1,-10,-3,-84*,2,0
O=C(OCc1ccc(Br)cc1)c1cccnc1Cl,6,1,-12,3,0
Cc1ccc(O)c(C=Nc2cc(C)ccc2O)c1,3,-4,-35*,4,0
COc1ccc(C2=NC(C)(C)N(CC(=O)Nc3cccc(C)c3)C2=O)cc1,1,0,-6,3,1
COc1ccc(C2(CNC(C)=O)CCOCC2)cc1OC,2,.,-35*,2,0
COc1cc(CNCCO)cc(Cl)c1OCc1ccc(Cl)cc1Cl,11,8,-3,154*,12
COc1ccc(NC(=O)Cn2c(=O)oc3cc(S(=O)(=O)NCc4ccccc4)ccc32)c(OC)c1,-8,0,24,1,0
CCN(CC)CCCNC(=O)c1ccc2c(c1)N(Cc1c(F)cccc1Cl)C(=O)c1ccccc1S2,-8,2,-8,45*,17
Cc1nnc2c(N3CCN(CCO)CC3)nc3ccccc3n12,4,-1,-6,4,1
CCC(C)NC(=O)CCC(=O)N1Cc2ccccc2Oc2ncccc21 (stereo not given),13,-2,-6,5,-1
Cc1ccc(C)c(NC(=S)N2CCCC2)c1,10,-1,-65*,0,0
CCn1c(C(=O)Nc2c(C)cccc2C)cc2sc(Cl)cc21,-5,-9,-42*,1,0
CCOC(=O)C1CCN(C(=O)c2ccc3c(c2)N=C(CC)c2cc(C)ccc2S3)CC1,-5,-1,0,-1,0
Cc1ccc(Sc2cc(C(=O)NCCN(C)C)c3ccccc3n2)cc1,5,-9,17,17,1
Cc1noc(/C=C/c2ccco2)c1S(=O)(=O)N1CCC(C(=O)NCc2ccco2)CC1,-3,-4,-15,4,-1
CCn1c(CC(=O)Nc2ccccc2)nnc1SCc1nc2ccccc2c(=O)[nH]1,12,-4,13,1,0
O=c1cc(N2CCN(c3ccc(F)cc3)CC2)[nH]c(=O)n1-c1ccc(Br)cc1,-1,-1,-40*,1,0
CSc1ncc(C(=O)Nc2cccc(C)c2C)c(C)n1,3,-3,-47*,0,0
COc1ccc(S(=O)(=O)c2c(Nc3c(C)cccc3C)sc(C(=O)c3ccc(F)cc3)c2N)cc1,8,-2,9,52*,3
COc1cccc(C(=O)NC2CCN(CC(=O)Nc3nccs3)CC2)c1,3,-2,-33*,2,0
SMILES,TRHR enhancer,D1 potentiator,D1 antagonist,D1 agonist,TRHR ag
N#Cc1ccc(NC(=O)Nc2cccc(C#N)c2)cc1,4,-13,-63*,32*,3
COc1ccc(OCC(=O)Nc2ccc(NC(=O)c3ccco3)cc2)cc1,1,-4,-2,5,-1
CCN(C(=O)C1CCN(S(=O)(=O)c2ccc3c(c2)CCCN3C(=O)C2CCC2)CC1)c1cccc(C)c1,-4,1,3,3,-1
CCCCC(=O)Nc1cc(-c2nc3cccnc3s2)ccc1C,-9,0,-1,1,0
CN1CCN(NC(=S)Nc2ccc(Oc3ccccc3)cc2)CC1,-6,-3,-11,36*,1
CCCCOc1ccc(C(=O)NCCS(=O)(=O)N2CCN(c3ccccc3OC)CC2)cc1,-2,-2,-65*,3,-1
Cc1cc(C)c([N+](=O)[O-])cc1NC(=O)CCSc1ccccc1Cl,-1,1,-35*,5,0
Cc1ccc(-n2nc3c(c2NC(=O)c2ccc(OC(C)C)cc2)CS(=O)C3)cc1 (stereo not given),0,-6,-2,2,0
CC(C)(C)C(=O)Cn1c(=O)n(CCCCCC(=O)NCc2ccc3c(c2)OCO3)c(=O)c2sccc21,6,3,2,0,-2
COc1ccc(Nc2cc(O)c3ncccc3c2)cc1,-2,-8,-3,0,0
O=C(NC(=S)Nc1ccc(Cl)cc1)c1ccccc1,9,-5,-53*,13,5
O=C(NCCCN1CCOCC1)c1ccc(-n2nc(C(F)(F)F)cc2-c2cccs2)cc1,10,-10,-25,62*,-1
O=C(CCN1C(=O)CSc2ccccc21)Nc1ccc(C(F)(F)F)cc1,1,4,-31*,6,0
O=C1CCc2ccc(OCCCCN3CCN(c4cccc(Cl)c4Cl)CC3)cc2N1,-2,.,-44*,.,0
CSc1ccc(CN(C)CC(=O)Nc2ccccc2Br)cc1,-1,1,-41*,3,1
Cc1cc(=O)oc2cc(OCCc3ccccc3)ccc12,-4,-15,10,4,0
COc1ccc(NS(=O)(=O)c2cc(-c3onc(C)c3C)ccc2C)c(OC)c1,13,2,7,1,0
Cc1nn(CC(=O)NCc2ccc(Cl)cc2)c(=O)c2cc3sccc3n12,-2,0,-2,-1,0
O=C(COC(=O)c1ccc([N+](=O)[O-])cc1)NC1CCCC1,-5,-5,-45*,1,-1
Cc1ccc2c(c1)C1CN(C)CCC1N2C(=O)c1cccc(S(=O)(=O)N2CC(C)CC(C)C2)c1 (stereo not given),-7,-6,10,2,-2
COc1ccc(-c2csc(NC(=O)C3CCCCN3S(=O)(=O)c3ccccc3)n2)cc1 (stereo not given),1,-4,-37*,2,0
CCCCn1c(=O)c2oc3ccccc3c2n(Cc2ccc(OC)cc2)c1=O,1,0,2,1,1
Cc1c(C(=N)C(C#N)C#N)c(=N)oc2c1ccc1ccccc12,3,5,-41*,2,0
Cc1ccc2c(c1)nc(SCC(O)c1ccc(Br)cc1)n2C (stereo not given),-6,3,-9,2,-2
COc1ccc(-c2nc(-c3ccccc3)c(-c3ccc(F)cc3)[nH]2)c(OC)c1C,-2,0,5,2,-1
O=C(NC1CCCc2ccccc21)c1cn2ccccc2n1 (stereo not given),6,-7,12,1,0
